# Screens: PubChem, National Center for Advancing Translational Sciences (NCATS)
# Rows were chosen to be rich in hits. Some 3.6% of all compounds tested hit in one or more screens of this group.
# S16 F2sN tox: Cell viability qHTS assay in S16 Pmp22-F2sN cells | S16 Pmp22-F2sN Schwann cells viability, CellTiter-Glo, 24 h | Potency, µM (highest dose often 57.5 µM), inactives show at the highest dose activity change, negative = cytotoxicity, hits mostly cytotoxic | actives 0.48% (n = 43,000) | AID 1508642, 2021; further: on the % scale 0 is the no-effect control and ±100 the full control effect; nearly all actives have a fitted effect of over 65% in size
#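 Luminescence from CellTiter-Glo, read by CCD camera after a 15 min room-temperature incubation, served as the viability signal. Reporter Schwann cells (S16 Pmp22-F2sN) had been treated with pin-transferred compounds for 24 h at 37C.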
# NTMT1 inhibitor: Primary qHTS for Inhibitors of N-terminal methyltransferase 1 (NTMT1): MTaseGlo Assay; N-terminal Xaa-Pro-Lys N-methyltransferase 1 (Homo sapiens), Q9BV86; NTMT1 MTase-Glo SAH luminescence, purified enzyme; Potency, µM (highest dose often 114 µM), for inactives: at the top dose activity change, negative = inhibition, most hits filed as inhibitors; actives 2.5% (n = 59,000);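 further: plate controls were DMSO vehicle for no effect and no enzyme for full effect; nearly all actives have a fitted effect of over 65% in size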
# Target sequence (Q9BV86 whole entry, looked up): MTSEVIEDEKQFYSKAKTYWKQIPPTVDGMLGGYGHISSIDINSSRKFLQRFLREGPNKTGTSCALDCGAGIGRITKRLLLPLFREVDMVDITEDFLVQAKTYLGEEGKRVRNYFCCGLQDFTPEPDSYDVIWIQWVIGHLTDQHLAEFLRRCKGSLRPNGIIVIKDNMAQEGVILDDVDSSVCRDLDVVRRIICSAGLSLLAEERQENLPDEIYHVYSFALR
# PMP22 txn: Cell-based coincidence reporter assay to measure PMP22 gene transcription in S16 Pmp22-F2sN cells - Primary screen; S16 Pmp22-F2sN Schwann cells (luciferase reporters placed in the Pmp22 gene), FLuc/NLuc coincidence luminescence, 24 h; Potency, µM (titrated, usually from 57.5 µM), for the others: at the highest dose activity change, negative = inhibition, usual class: inhibitors; actives 2% (n = 43,000); AID 1508649, 2021; active means clear falling dose curves in both reporters; inconclusive means both reporters move, but less clearly or upward; inactive means either reporter flat; the % is the NLuc reporter signal; further: on the % scale 0 is the no-effect control and ±100 the full control effect
#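 Transcriptional readout in edited S16(c9) cells: two luciferases reported from the Pmp22 locus, measured in turn after 24 h compound incubation.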
# OvCa metastasis: Primary qHTS assay for Inhibitors of ovarian cancer metastasis using an organotypic tumor microenvironment (TME) model; SKOV3ip1-GFP adhesion/invasion on 3D omental model, fluorescence; Potency, µM (top dose mostly 45.8 µM), for inactives: at the highest dose activity change, negative = inhibition, most hits filed as inhibitors; actives 0.1% (n = 46,000); AID 1963576, 2024;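 further: plate controls were DMSO wells for no effect and tomatine positive control wells for full effect; nearly all actives have a fitted effect of over 65% in size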
#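 A 3D layer of primary human omental fibroblasts, mesothelial cells, fibronectin and collagen I, grown 48 hr, received SKOV3ip1-GFP cells in serum-free medium plus compounds at 0.36-46 umol/L. After 2 hr RT and 16 hr 37 C, fixed adherent GFP cells were counted; normalized to DMSO and tomatine.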
# GALC G270D up: A Novel Cell-Based Assay to Identify Small Molecules for B -Galactocerebrosidase; P54803; 145M-Twi-hGALC-G270D cells (Twitcher mouse brain line with human GALC G270D), HMU-beta-Gal fluorescence, 48 h; Potency, µM (highest dose often 57.5 µM), actives largely listed as activators; actives 0.1% (n = 45,000); AID 1159614, 2016; further: 0% is about no effect; nearly all actives have a fitted effect of over 65% in size
#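 Fluorescence readout: HMU-β-gal cleavage by mutant GALC (0.1 mM final, citrate/phosphate pH 5.2 with 1 mg/mL taurocholate), stopped with carbonate/bicarbonate plus Triton X-100. Cells: murine Twitcher 145M-Twi expressing human G270D GALC; qHTS for activators.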
# mTORC1 inh: Acumen qHTS Assay for Inhibitors of the mTORC1 Signaling Pathway in MEF (Tsc2-/-, p53-/-) Cells: Sytravon. Tsc2-/- p53-/- MEF, phospho-rpS6 immunofluorescence/PI, 24 h. AID 493208, 2011. Potency, µM (titrated, usually from 38.3 µM), for the others: top-dose activity change, negative = inhibition, actives largely listed as inhibitors. actives 0.78% (n = 44,000);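 further: plate controls were DMSO for no effect and rapamycin for full effect; nearly all actives have a fitted effect of over 50% in size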
#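 Read-out: phospho-S6 Alexa-488 intensity over PI intensity per well, scored as % active cells using thresholds from rapamycin (7.5 nM) and DMSO controls. Tsc2-/-, p53-/- MEFs exposed to compound for 24 h; PI cell count recorded as viability.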
# * marks the source's active call; other numbers are inactive results; i = inactive; ? = inconclusive; / = not tested or not shown; ! = repeats disagree; [ ] = remark or other dose. Unless noted, the call rests on the fitted dose curve; in most records, active means well fitted curve in the direction sought with a large enough effect; inconclusive means small, poorly fitted or top-dose-only effect, or another doubt; inactive means no such curve, though single readings can be large; an effect the other way counts as inactive or inconclusive. Potency means the concentration at half of the fitted maximal effect.
SMILES,S16 F2sN tox,NTMT1 inhibitor,PMP22 txn,OvCa metastasis,GALC G270D up,mTORC1 inh
Cc1ccc(N(CC2=NCCN2)c2cccc(O)c2)cc1,/,89µM*!,/,-4%,i,/
Cc1nc(NCc2ccc(-c3ccnc(C(F)(F)F)c3)cc2)c2ccccc2n1,/,-6%[57.5 µM],/,/,/,/
COc1ccc2nc(NC(=O)c3nc(S(=O)(=O)Cc4ccccc4F)ncc3Cl)sc2c1,3.5µM*,-4%,4.8µM*,7.1µM*,i,15µM*
Cc1cccc2c1-c1sc(C(=O)NCCCN3CCN(c4ccccc4F)CC3)cc1CO2,?,4%,?,?,i,-25%
CCOc1cc2c(c(F)c1OCC)C(=N)N(CC(=O)c1cc(N3CCOCC3)c(OC)c(C(C)(C)C)c1)C2,/,32µM*!,/,-27%,/,/
CC(C)=CCCC(C)=CCCC(C)=CCSc1ccccc1C(=O)O,/,?,/,-15%,/,/
CCc1oc2ccccc2c1C(=O)c1cc(Br)c(O)c(Br)c1,/,79µM*,/,/,i,/
C=C1/C(=C/C=C2\CCC[C@]3(C)[C@@H]([C@H](C)/C=C/C(=O)C4CC4)CC[C@@H]23)C[C@@H](O)C[C@@H]1O,/,-12%[57.5 µM],/,/,/,/
CCc1c(C)sc2c1CCN(Cc1ccccc1F)C2c1ccccc1 (stereo not given),8.9µM*,?,3.4µM*,-7%,i,9%
CCCOCc1cc(CN2CCN(c3ccccc3OC)CC2)c(O)c2ncccc12,10µM*,-3%,5.8µM*,i,i,9.3µM*
COc1cc(C)c(C(=O)O[C@@H]2[C@H](O)[C@@H](CO)O[C@H]2n2ccc(=O)[nH]c2=O)c(OC)c1,/,-14%[29.8 µM],/,/,/,/
Cn1c(SCC(=O)N2CCOCC2)ncc(C(=O)Nc2ccccc2)c1=O,0%,-9%,-29%,-13%,i,3%
O=C(Nc1cccc(C(F)(F)F)c1)Nc1ccc(Br)cc1-c1nn[nH]n1,/,4%[57.5 µM],/,/,/,/
CCOC(=O)c1cnn(-c2ccc(C(=O)Nc3cc(OC)c(OC)c(OC)c3)cc2)c1N,-12%,89µM*,-23%,0%,i,1%
COC(=O)C1CCN(C(=O)c2ccc3c(c2)ncn3-c2cccc(C)c2)CC1,/,10%[57.5 µM],/,/,/,/
COc1cc(-c2nc3nc[nH]n3c2Nc2ccc(C(C)C)cc2)ccc1O,0%,45µM*,?,i,i,0%
CN(C)CCn1cc(-c2ccc(F)cc2)c(-n2cccc2)n1,/,-4%[57.5 µM],/,/,/,/
CCOC(=O)c1ccc(NC(=O)c2c(NCc3cccc(OC)c3OC)sc3c2CCC3)cc1,?,56µM*,-6%,-3%,i,-8%
O=C(Cn1c(=O)n(Cc2ccc(F)cc2)c(=O)c2sc3ccccc3c21)NCc1ccccc1Cl,-2%,89µM*,-28%,1%,i,0%
CC(=O)[C@]1(O)Cc2c(O)c3c(c(O)c2[C@@H](O[C@H]2C[C@H](N)[C@@H](O)[C@H](C)O2)C1)C(=O)c1ccccc1C3=O,/,-17%[57.5 µM],/,5%,/,/
CC1=C(CO)C(=O)O[C@@H]([C@@H](C)[C@H]2CC[C@H]3[C@@H]4C[C@H]5O[C@]56[C@@H](O)C=CC(=O)[C@]6(C)[C@@H]4CC[C@]23C)C1,/,10%[57.5 µM],/,4.7µM*,/,/
Cc1ccc2sc(N(CCCN(C)C)C(=O)c3ccco3)nc2c1C,?,?,?,i,i,12µM*
CCOC(=O)c1c(C)[nH]c(C)c1S(=O)(=O)N1CCC(C(=O)Nc2cc(C)ccn2)CC1,13%,-6%,17%,i,i,0%
COc1cccc(-n2cc(C(=O)Nc3ccccc3C(N)=O)c3ccccc3c2=O)c1,6%,89µM*,-23%,22%,i,12%
N#C/C(=C\c1ccc(O)c(O)c1)C(=O)NCCCNC(=O)/C(C#N)=C/c1ccc(O)c(O)c1,/,1.3µM*,/,/,/,/
SMILES,S16 F2sN tox,NTMT1 inhibitor,PMP22 txn,OvCa metastasis,GALC G270D up,mTORC1 inh
CCN1CCN(Cc2ccc(-c3cc4c(NC(C)c5ccccc5)ncnc4[nH]3)cc2)CC1 (stereo not given),/,14µM*,/,/,/,/
CCOC(=O)c1ccc(N2C(=O)c3n[nH]c(C)c3C2c2cccc(Br)c2)cc1 (stereo not given),?,8%,?,-5%,i,16µM*
CC(C)NCC(C(=O)N1CCN(c2ncnc3c2C(C)CC3O)CC1)c1ccc(Cl)cc1 (stereo not given),/,2%[57.5 µM],/,/,/,/
Cc1cc(OI)c(C(C)C)cc1-c1cc(C(C)C)c(OI)cc1C,/,18µM*,/,/,i,/
Cc1ccc(Cn2c(=O)n(Cc3ccccc3)c(=O)c3c(C)c(C)sc32)cc1,-8%,-5%,-6%,i,i,3%
[2H]c1nc(C)nc([2H])c1-c1cc(NC[C@@H](C)c2cccc3c(C(=O)NC)ccnc23)ncn1,/,1%,/,/,/,/
O=C(CCS(=O)(=O)c1nc(-c2ccc3c(c2)OCO3)cc(C(F)(F)F)n1)Nc1ccc(Br)cc1,?,11%,?,i,i,?
Fc1ccc2[nH]ccc2c1-c1nc(N2CCOCC2)c2sc(CN3CCN(CC4CC4)CC3)cc2n1,/,-8%,/,/,/,/
CC1CCN(c2ccc(NC(=O)c3cccc(Cl)c3)cc2C(=O)O)CC1,10%,45µM*,19%,-4%,i,-3%
C/C(=C\CCC(C)CCO)C(=O)OC[C@H]1O[C@@H](O[C@@H]2OC=C(C(=O)O)[C@H]3CC[C@](C)(O)[C@@H]23)C(O)[C@@H](O)C1O (stereo not given in full),/,-23%[29.8 µM],/,/,/,/
CCOc1cc(C(c2c(C)[nH]n(-c3ccccc3)c2=O)c2c(C)[nH]n(-c3ccccc3)c2=O)ccc1O,-3%,5%,9.5µM*,?,i,7%
